A selection: hits, their analogues and other compounds. The true share with any hit is near 2.9%.
MEKK2 WT-MEK5 – raises or lowers MEK5 binding to wildtype human MEKK2 PB1 domain | binding response (% of control), % at 10 µM | AID 1531 | bead flow cytometry, Alexa488-MEK5 binding to MEKK2 WT; actives lie on both sides | 1.1% of 290,000 active; in the data active = binding response below about 67% or above about 130%; inconclusive = no clear call, values can overlap the other calls; inactive = in between
dFosB act-1 – enhances mouse delta FosB homodimer DNA binding; AID 493131; activation, % at 25 µM; 0.99% of 340,000 active; P13346; purified delta FosB, TAMRA-CDK5 oligo fluorescence polarization; percent of positive-control signal above neutral wells;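 active = mean activation above about 17%, with every replicate also reaching it, limit read from the data, passing the limit was not always enough; inconclusive = only one of the two conditions met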
DNA FID counter – displaces DNA intercalator in HCV helicase counter-screen. DNA fluorescent intercalator displacement, fluorescence. inhibition, % at 7.9 µM. 0.17% of 290,000 active. AID 1845; in the data active = inhibition above about 37%;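 also: higher means more ethidium bromide displaced from hairpin DNA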
MEKK2mut PB1 HTS – signal of MEK5 binding to mutant human MEKK2 PB1 domain | bead flow cytometry, Alexa488-MEK5 binding to MEKK2 mutant | percent response, % at 10 µM | 0.35% of 290,000 active; in the data active = percent response above about 24%, passing the limit was not always enough
MEKK3 PB1 HTS – raises or lowers MEK5 binding to the human MEKK3 PB1 domain. bead-based flow cytometry, Alexa488-MEK5 binding to MEKK3; actives lie on both sides; 0 = blocked by unlabeled MEK5, 100 = vehicle. 1.4% of 290,000 active. binding response (% of control), % at 10 µM;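 active = binding response more than 3 SD above or below the average of its plate-row segment, actives on both sides; inconclusive = wells at one plate position flagged as instrument error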;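 also: Alexa488 bead fluorescence after subtracting the streptavidin-only scavenger bead signal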
Target sequence (Q99759 whole entry, looked up, the tested form may be a part): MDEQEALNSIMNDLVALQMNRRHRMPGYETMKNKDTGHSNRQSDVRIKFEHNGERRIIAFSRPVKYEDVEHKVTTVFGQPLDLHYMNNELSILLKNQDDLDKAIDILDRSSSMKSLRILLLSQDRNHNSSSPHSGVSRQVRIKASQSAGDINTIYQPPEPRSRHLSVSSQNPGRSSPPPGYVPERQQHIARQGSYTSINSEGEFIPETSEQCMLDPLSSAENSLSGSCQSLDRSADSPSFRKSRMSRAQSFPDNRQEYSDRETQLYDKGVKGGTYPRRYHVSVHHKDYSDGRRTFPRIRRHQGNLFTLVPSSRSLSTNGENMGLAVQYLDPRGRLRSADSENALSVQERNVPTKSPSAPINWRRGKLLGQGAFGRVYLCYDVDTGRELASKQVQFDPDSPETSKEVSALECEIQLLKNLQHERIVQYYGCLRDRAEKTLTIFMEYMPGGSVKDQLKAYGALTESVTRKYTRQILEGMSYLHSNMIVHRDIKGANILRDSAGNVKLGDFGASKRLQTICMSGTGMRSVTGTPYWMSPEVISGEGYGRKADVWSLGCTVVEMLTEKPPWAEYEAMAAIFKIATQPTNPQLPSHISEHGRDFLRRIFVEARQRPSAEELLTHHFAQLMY
dFosB act-2 – enhances mouse delta FosB homodimer binding to DNA. shares compounds with dFosB act-1. purified delta FosB, TAMRA-CDK5 oligo fluorescence polarization; normalised: neutral wells 0, positive control 100. activation, % at 24.9 µM. 2,400 tested, under 10 active. AID 588690;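 active = highest replicate activation at or above 34% and every replicate reaching that threshold; inconclusive = meets only one of the two criteria; inactive = meets neither criterion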;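 also: higher polarization means more probe DNA bound by delta FosB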
Each line names hits and unclear results; the compound was inactive in the other large screens (follow-up assays come after a bar, where shown).

Cc1ccc(NC(=O)C=NOCC(=O)Nc2cc(C)cc(C)c2)cc1	dFosB act-1 25.2 (no result: MEKK2 WT-MEK5, DNA FID counter, MEKK2mut PB1 HTS, MEKK3 PB1 HTS) | dFosB act-2 inactive
Cc1ccc(NC(=O)c2ncn(CC(=O)NCc3ccc4[nH]ccc4c3)n2)cc1C	none (no result: MEKK2 WT-MEK5, DNA FID counter, MEKK2mut PB1 HTS, MEKK3 PB1 HTS)
CC(Oc1ccc(Cl)cc1)c1ccn[nH]1 (configuration not stated)	none
Cc1ccc2oc(-c3ccc(NC(=O)c4ccc5c(c4)OCO5)cc3)nc2c1	dFosB act-1 45 | dFosB act-2 inactive
O=C(CSc1nnc(NC(=O)c2ccco2)s1)Nc1ccc(F)cc1F	dFosB act-1 20.0 | dFosB act-2 inactive
COc1cc(OC)cc(C(=O)Nc2cccc(-c3ccc(N4CCOCC4)nn3)c2)c1	dFosB act-1 20 (no result: MEKK2 WT-MEK5, DNA FID counter, MEKK2mut PB1 HTS, MEKK3 PB1 HTS) | dFosB act-2 inactive
Cc1cc(C)cc(NC(=O)CSc2nnc(NC(=O)C3CC3)s2)c1	dFosB act-1 28 | dFosB act-2 inactive
CC(=O)N1CCN(C(=O)c2cc(=O)c3ccccc3o2)CC1	none
COC(=O)C(NC(=O)CCc1c(C)nc2c(c(C)nn2-c2ccccc2)c1C)C(C)C (configuration not stated)	none
O=C(CCNc1ccc(Cc2ccncc2)cc1)c1ccc([N+](=O)[O-])cc1	none
COc1ccccc1CNC(=O)C1CC(c2ccccc2[N+](=O)[O-])=NO1 (configuration not stated)	none
COc1ccc(OC)c(S(=O)(=O)N2CCN(c3ccccc3OC)CC2)c1	none
O=Cc1cccc2ccc3cccc(C(=O)O)c3c12	none (no result: MEKK2 WT-MEK5, DNA FID counter, MEKK2mut PB1 HTS, MEKK3 PB1 HTS)
COc1cc(OC)c2c(-c3ccccc3)cc(=O)oc2c1C(CCN1CCOCC1)c1ccc2c(c1)OCO2 (configuration not stated)	none (no result: MEKK2 WT-MEK5, DNA FID counter, MEKK2mut PB1 HTS, MEKK3 PB1 HTS)
Cc1cc(C)n(-c2nnc(NC34CC5CC(CC(C5)C3)C4)nn2)n1	none
O=C(NCCc1nc2ccccc2[nH]1)/C(=C/c1ccc2c(c1)OCO2)NC(=O)c1ccc(Cl)cc1Cl	dFosB act-1 20 | dFosB act-2 inactive
C/C(=N\N=C(/N)SC1CC(=O)N(c2ccc(Cl)cc2)C1=O)c1cccs1 (configuration not stated)	none
COC(=O)c1cc(-c2ccc(OC)cc2)n[nH]1	none
CC(=O)c1ccc(NC(=O)Cn2cnc(S(=O)(=O)N3CCC(C)CC3)c2)cc1	dFosB act-1 35.2 | dFosB act-2 inactive
O=C(Nc1ccc2c(c1)OCO2)OCc1ccccc1	none
COc1cc(C(=O)NNC(=O)CN2C(=O)NC(C)(c3ccc(C)cc3)C2=O)cc(OC)c1OC (configuration not stated)	none (no result: MEKK2 WT-MEK5, DNA FID counter, MEKK2mut PB1 HTS, MEKK3 PB1 HTS)
O=C(Nc1ccc(-c2nc3ccc(NC(=O)c4cccs4)cc3[nH]2)cc1)c1cccs1	dFosB act-1 47 | dFosB act-2 inactive
Cc1ccc(NC(=O)CC2=NC(=O)C(CC(=O)Nc3ccccc3F)S2)cc1 (configuration not stated)	dFosB act-1 46 | dFosB act-2 inactive
COc1cc(C2CC(=O)Oc3c(C(CCN4CCOCC4)c4ccc(N(C)C)cc4)c(OC)cc(OC)c32)cc(OC)c1OC (configuration not stated)	none (no result: DNA FID counter)
Cc1ccc(-c2nnc(NCc3nc4ccccc4[nH]3)c3ccccc23)cc1S(=O)(=O)N1CCOCC1	dFosB act-1 56 | dFosB act-2 inactive
O=C(CC1NCCc2ccccc21)Nc1ccc(Cl)cc1 (configuration not stated)	none
COc1ccc(C(=O)Nc2ccc(-c3nnn(CC(=O)N4CCN(C(=O)c5ccco5)CC4)n3)cc2)cc1	dFosB act-1 68 | dFosB act-2 inactive
COc1ccc(/C=C/C(=O)NC(=S)Nc2ccccn2)cc1	dFosB act-1 17.0 | dFosB act-2 inactive
COc1cccc(C(=O)Nc2nnc(SCC(=O)NC3CCCC3)s2)c1	dFosB act-1 22 | dFosB act-2 inactive
CN(c1ccccc1)S(=O)(=O)c1ccc(Cl)c(C(=O)Nc2ccc(-c3nc4ccccc4[nH]3)cc2)c1	dFosB act-1 44 | dFosB act-2 inactive
Cc1ccccc1Cn1c(=O)n(CCC(=O)NCc2ccc3c(c2)OCO3)c(=O)c2ccccc21	dFosB act-1 60 | dFosB act-2 inactive
CCOCCCNc1nc2c(C)cccn2c(=O)c1/C=C1\SC(=S)N(CC(C)C)C1=O	none (no result: MEKK2 WT-MEK5, MEKK2mut PB1 HTS, MEKK3 PB1 HTS)

High-throughput results from PubChem BioAssay.
